Data on 14 compounds can be found in PubChem BioAssay (EPA / NIEHS).

A word on the AC50: it is the concentration at which the activity in the assay is half-maximal.

Several values for one entry are separate records, joined by “and”; a condition that tells them apart may be missing. Equal values may be shown once. Records with an inconclusive call do not appear. Activity calls are given as the source filed them. How the source made its calls, unless noted: active means hit-call score of the fitted dose curve at least 0.9, where 1 is the maximum; inconclusive means response in the unintended direction; inactive means score below 0.9. *1 amine or outer side, *2 acyl side, *3 side chain or, on linkers, in order; H or OH if unused. Where a SMILES comes first, the peptide text is derived from it. Bridges are numbered along the chain shown (N, C = ends). Roman numbers before positions name the chains, in order. [ ]: non-standard residue; d: D form. Actinocin(9to1) = Cc1c2oc3c(C)ccc(C(=O)[*:1])c3nc-2c(C(=O)[*:2])c(N)c1=O; NMeV = CN[C@H](C(=O)O)C(C)C; Sar = CNCC(=O)O

For assay [1], the target named is Cellular tumor antigen p53 (Homo sapiens) (UniProt P04637). Nature of the assay: TOX21_p53_BLA_p2_ratio: Tox21 HCT-116 p53 Agonism Beta-lactamase Assay, Ratio, Phase 2 (AID 2283592). In a few lines:
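Ratio endpoint: beta-lactamase cleavage of CCF4-AM, blue (460 nm) over green (530 nm). HCT116 reporter line; 16 h treatment, 37C; substrate 2 h RT.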

Assay [2] is described as follows: TOX21_p53_BLA_p3_viability: Viability Assessment in the Tox21 HCT-116 p53 Agonism Beta-lactamase Assay, Phase 3 (AID 2283593).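 Further: cells exposed to compound for 16 h before reading.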 The procedure, abridged: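 HCT-116 cells (4000/well) rested 5 h at 37C, then got DMSO compounds by pin tool (217-fold dilution) for 16 h at 37C, 5% CO2. After the bla read, CellTiter-Glo was added and luminescence read at 30 min, room temperature.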

In assay [3] the target is Cellular tumor antigen p53 (Homo sapiens) (UniProt P04637). The assay is described as follows: TOX21_p53_BLA_p3_ratio: Tox21 HCT-116 p53 Agonism Beta-lactamase Assay, Ratio, Phase 3 (AID 2283596). In a few lines:
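Cells were seeded at 4000/well, rested 5 h at 37C, then dosed with DMSO compound solutions (217-fold dilution) for 16 h. CCF4-AM substrate was loaded for 2 h at room temperature, and the 460/530 nm emission ratio was fitted for gain of signal versus DMSO.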

The nature of assay [4]: TOX21_p53_BLA_p4_viability: Viability Assessment in the Tox21 HCT-116 p53 Agonism Beta-lactamase Assay, Phase 4 (AID 2283597).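 Further: hits lower the luminescence signal meaning cytotoxicity.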 The procedure, abridged:
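Cytotoxicity was inferred from loss of CellTiter-Glo luminescence. HCT116 cells had been dosed with compounds after 5 h plating, incubated 16 h at 37C and 5% CO2, and exposed to the CCF4-AM substrate for 2 h.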

For assay [5], the target named is Cellular tumor antigen p53 (Homo sapiens) (UniProt P04637). Nature of the assay: TOX21_p53_BLA_p5_ratio: Tox21 HCT-116 p53 Agonism Beta-lactamase Assay, Ratio, Phase 5 (AID 2283599). The procedure, abridged: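 HCT-116 cells carrying a p53-inducible beta-lactamase reporter were seeded at 4000 cells/well and dosed after 5 h with compound in DMSO (217-fold dilution). After 16 h at 37C, CCF4-AM substrate was added for 2 h, and the 460/530 nm emission ratio was scored as gain-of-signal versus DMSO.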

Assay [6] shares this target. The assay is described as follows: TOX21_p53_BLA_p4_ratio: Tox21 HCT-116 p53 Agonism Beta-lactamase Assay, Ratio, Phase 4 (AID 2283601). In a few lines:
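HCT116 cells carrying an inducible beta-lactamase reporter were plated at 4000 cells/well, rested 5 h, then exposed to compounds in DMSO (217-fold dilution) for 16 h at 37C. CCF4-AM substrate was loaded 2 h at room temperature; 460/530 nm emission ratio scored gain-of-signal versus DMSO.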

The nature of assay [7]: CCTE_Deisenroth_DEVTOX-GLR_legacy_CellCount: (Legacy) Viability Assessment in CCTE's DevTox GLR-Endo Assay, Deisenroth Lab (AID 2284331; active means hit-call score of the fitted dose curve at least 0.9, where 1 is the maximum; inactive means score below 0.9). Conditions: actives raise or lower the signal. In a few lines:
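Human pluripotent RUES2-GLR cells differentiated 48 h with two 24-h-interval exposures, 10-point 1 nM–200 uM series, 0.2% DMSO. Fixed nuclei counted by high-content imaging (5 fields/well); bidirectional fit vs DMSO, n≥4.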

Assay [8] concerns SRY-box transcription factor 17 (SOX17) Protein Expression, Deisenroth Lab, SOX17 (gene 64321). The assay is described as follows: CCTE_Deisenroth_DEVTOX-GLR_legacy_Sox17: (Legacy) CCTE's DevTox GLR-Endo Assay Evaluation of SRY-box transcription factor 17 (SOX17) Protein Expression, Deisenroth Lab (AID 2284341; active means hit-call score of the fitted dose curve at least 0.9, where 1 is the maximum; inactive means score below 0.9). Conditions: actives raise or lower the signal. In a few lines: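 RUES2-GLR human pluripotent cells differentiated toward endoderm for 48 h, dosed twice at 24 h intervals (1 nM–200 uM, 10 points). Imaging gives % SOX17+ cells (intensity >5x BMAD above pluripotent control median); bidirectional fit versus 0.2% DMSO.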

Assay [9] relates to SRY-box transcription factor 2 (SOX2) Protein Expression, Deisenroth Lab, SOX2 (gene 6657). The assay is described as follows: CCTE_Deisenroth_DEVTOX-GLR_legacy_Sox2: (Legacy) CCTE's DevTox GLR-Endo Assay Evaluation of SRY-box transcription factor 2 (SOX2) Protein Expression, Deisenroth Lab (AID 2284346; active means hit-call score of the fitted dose curve at least 0.9, where 1 is the maximum; inactive means score below 0.9). In a few lines:
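Two exposures, 24 h apart, during 48 h defined-media differentiation of seeded RUES2-GLR cells; nuclei-stained cells imaged. Sox2 positivity called at 5x BMAD above endoderm control median, DMSO median subtracted.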

Assay [10] has as its system SRY-box transcription factor 17 (SOX17) Protein Expression, Deisenroth Lab, SOX17 (gene 64321). The assay is described as follows: CCTE_Deisenroth_DEVTOX-GLR_Endo_SOX17: CCTE's DevTox GLR-Endo Assay Evaluation of SRY-box transcription factor 17 (SOX17) Protein Expression, Deisenroth Lab (AID 2284413; active means hit-call score of the fitted dose curve at least 0.9, where 1 is the maximum; inactive means score below 0.9). The procedure, abridged:
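Fluorescent microscopy of a SOX17 reporter in RUES2-GLR pluripotent cells scored endoderm differentiation after 48 h and two 24-h-spaced exposures. Values are percent change in SOX17+ population against 0.2% DMSO, n=4 experimental replicates.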

In assay [11] the test system is Brachyury (BRA) Protein Expression, TBXT (gene 6862). Nature of the assay: CCTE_Deisenroth_DEVTOX-GLR_Endo_BRA: CCTE's DevTox GLR-Endo Assay Evaluation of Brachyury (BRA) Protein Expression, Deisenroth Lab (AID 2284417; active means hit-call score of the fitted dose curve at least 0.9, where 1 is the maximum; inactive means score below 0.9). In a few lines: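 RUES2-GLR pluripotent cells differentiated 48 h with two chemical exposures 24 h apart, 10-point range 1 nM - 200 uM. Percentage of BRA+ cells per total count by high-content imaging, minus 0.2% DMSO control.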

A short description of assay [12]: CCTE_Deisenroth_DEVTOX-GLR_Endo_CellCount: Viability Assessment in CCTE's DevTox GLR-Endo Assay, Deisenroth Lab (AID 2284420; active means hit-call score of the fitted dose curve at least 0.9, where 1 is the maximum; inactive means score below 0.9). The procedure, abridged: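 RUES2-GLR human pluripotent cells seeded 24 h, then differentiated 48 h with two chemical exposures at 24 h intervals (10-point, 1 nM - 200 uM). Fixed, nuclear-stained, imaged; nuclei counts give % change in cell count versus 0.2% DMSO.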

Assay [13] can be described thus: TOX21_p53_BLA_p5_viability: Viability Assessment in the Tox21 HCT-116 p53 Agonism Beta-lactamase Assay, Phase 5 (AID 2283600). The procedure, abridged:
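Luciferase-coupled ATP quantitation of cells treated for 16 h (37C, 5% CO2) with test chemicals delivered in DMSO via a 217-fold dilution; 4000 cells/well; reagent incubated 30 min at room temperature before luminescence reading.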

Sequence of Cellular tumor antigen p53 (Homo sapiens) (P04637 whole entry, looked up): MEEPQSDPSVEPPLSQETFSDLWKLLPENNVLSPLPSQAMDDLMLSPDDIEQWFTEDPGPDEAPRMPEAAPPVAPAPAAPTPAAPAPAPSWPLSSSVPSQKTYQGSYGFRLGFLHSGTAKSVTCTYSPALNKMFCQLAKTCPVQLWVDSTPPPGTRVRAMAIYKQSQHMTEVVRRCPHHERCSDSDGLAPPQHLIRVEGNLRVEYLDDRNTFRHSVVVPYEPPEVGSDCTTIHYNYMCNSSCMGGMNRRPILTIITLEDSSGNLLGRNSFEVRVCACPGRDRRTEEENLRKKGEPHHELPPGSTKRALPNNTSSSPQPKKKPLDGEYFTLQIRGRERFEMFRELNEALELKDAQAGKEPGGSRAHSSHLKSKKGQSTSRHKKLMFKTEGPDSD

With `C[C@@H]1C[C@H]2[C@@H]3C[C@H](F)C4=CC(=O)C=C[C@]4(C)[C@@]3(Cl)[C@@H](O)C[C@]2(C)[C@H]1C(=O)COC(=O)C(C)(C)C`, the outcome in assay [1], in [2], in assay [3], in assay [4], in assay [5] and in [6] was inactive.

On to `Cc1c2oc3c(C)ccc(C(=O)N[C@@H]4C(=O)N[C@H](C(C)C)C(=O)N5CCC[C@H]5C(=O)N(C)CC(=O)N(C)[C@@H](C(C)C)C(=O)O[C@@H]4C)c3nc-2c(C(=O)N[C@@H]2C(=O)N[C@H](C(C)C)C(=O)N3CCC[C@H]3C(=O)N(C)CC(=O)N(C)[C@@H](C(C)C)C(=O)O[C@@H]2C)c(N)c1=O` (I: T[dV]P[Sar][NMeV] / II: T[dV]P[Sar][NMeV]; ester I:1-I:C, II:1-II:C; linker I:N-II:N via Actinocin(9to1)), for which the AC50 in assay [1] was 0.163 nM (active) and 3.91 nM (active); in assay [2], 40600 nM (active); in assay [3], 0.165 nM (active) and 4.24 nM (active); in assay [5], 0.0328 nM (active) and 7.71 nM (active); in assay [6], 0.262 nM (active) and 3.61 nM (active); in assay [7], 0.297 nM (active). Further, the AC50 in assay [8] is 0.544 nM (active); in assay [9] it was 2.31 nM (active); in assay [10], 0.0442 nM (active); in assay [11] it was 1.08 nM (active); in assay [12], 0.0148 nM (active). Moreover, the compound was classed as inactive in assay [4].

Consider `C=C[C@]1(C)C[C@@H](OC(=O)CO)[C@]2(C)[C@H](C)CC[C@]3(CCC(=O)[C@H]32)[C@@H](C)[C@@H]1O`, for which the outcome in assay [1], in [2], in [3], in assay [4], in [13] and in [6] was inactive.

In the case of `CC1C(=O)CC2C3(C)CCC2(C(C)C(=O)O)C(=O)C13` (centres undefined), the result in [1], in [2], in assay [3], in assay [4], in assay [5] and in [6] was inactive.

On to `O=NN(CCCl)C(=O)NC1CCCCC1`, for which the outcome in assay [1], in [2], in [3], in assay [4] and in assay [13] was inactive.

With `CCn1nc(C(=O)O)c(=O)c2cc3c(cc21)OCO3`, the outcome in [1], in [2], in assay [3], in assay [5], in [13] and in assay [6] was inactive.

With `CCOc1cc(CC(=O)N[C@@H](CC(C)C)c2ccccc2N2CCCCC2)ccc1C(=O)O`, the result in assay [1], in assay [2], in [3], in [4] and in assay [6] was inactive.

`O=P(O)(O)OC(Cn1cncn1)(Cn1cncn1)c1ccc(F)cc1F`: the outcome in [1], in [2], in assay [3], in assay [5] and in assay [13] was inactive.

As for `CC(=O)CC(=O)Nc1ccc2[nH]c(=O)[nH]c2c1`, the result in assay [1], in [2], in assay [3] and in assay [5] was inactive.

Consider `NCC(=O)O`, for which the result in [1], in assay [2], in assay [3], in assay [5] and in [13] was inactive.

Consider `CC(C)(C)NCC(O)c1ccc(O)c(CO)n1` (centres undefined), for which the outcome in assay [1], in assay [2], in [3], in assay [5], in assay [13] and in assay [6] was inactive.

Consider `CC(C)CC(C)(N)C#N` (centres undefined), for which the outcome in [1], in assay [2], in assay [3], in assay [5], in assay [13] and in assay [6] was inactive.

For the compound `O=c1[nH]c(=O)n([C@H]2C[C@H](O)[C@@H](CO)O2)cc1I`, the result in assay [1], in assay [2], in assay [3], in assay [5], in [13] and in [6] was inactive.

Take `CCN(CC)CCNC(=O)c1ccc(NC(C)=O)cc1`: the result in [1], in assay [2], in assay [3], in assay [5], in [13] and in assay [6] was inactive.
